# Assay results as given in PubChem BioAssay (NCI).
# “And” between values parts separate entries of the source, which are not always exact repeats. Equal values may be shown once. Compounds without any hit were thinned out: in the full panel of roughly 83,000, 20% have a hit.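 Treatment: one concentration, 48 hours, 96-well format. Scoring: percent growth, with anything below 10 considered active.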 The source made the active and inactive calls.
# Tested on: MDA-MB-468 breast
# Assay: NCI-60 one-dose screen, 48 h (100 = growth as untreated, 0 = no growth, -100 = all killed)
# Settings: 10 µM unless noted
row,Structure (SMILES),growth
1,CCN(CC)c1ccc(C(=O)c2ccc(N(CC)CC)cc2)cc1,-36% (active)
2,COc1ccc(SC2c3cc(OC)c(OC)cc3Oc3nc(N)c(C#N)c(N)c32)cc1 (stereo not given),-40.7% (active)
3,CCCCN(CCCC)C(=N)c1ccnc2ccccc12,117% (inactive)
4,C/C(=C(\c1ccc(OCCN2CCOCC2)cc1)c1ccc(OC(=O)C2CCCCC2)cc1)c1ccc(Cl)cc1,79.2% (inactive)
5,COc1cc(C(=C2O[C@@H]([C@H]3COC(C)(C)O3)[C@H]3OC(C)(C)O[C@@H]23)c2cc(OC)c(OC)c(OC)c2)cc(OC)c1OC,106% (inactive)
6,O=C(NCCc1ccccc1)Nc1ccc2cc3ccc(NC(=O)NCCc4ccccc4)cc3nc2c1,-5.36% (active)
7,CCc1nn2c(-c3ccccc3)c(-c3cc(OC)c(OC)c(OC)c3)nc2s1,66% (inactive)
8,Clc1ccc(-c2csc(N/N=C/c3nc4ccccc4n3C3CC3)n2)cc1,90.1% (inactive)
9,CCOC(=O)Nc1nc2ccc(SCC(C)C)cc2s1,2.1% (active)
10,O=C(c1ccccc1)C(c1ccccc1)N1CCOCC1 (stereo not given),103% (inactive)
11,CCCN1CCN(c2ccc3nc(-c4ccc5nc(-c6ccc(C(F)(F)F)cc6)[nH]c5c4)[nH]c3c2)CC1,-63.6% (active)
12,O=C(NC(Cc1ccc(O)cc1)C(=O)N=Nc1c(O)[nH]c2ccccc12)c1ccccc1 (stereo not given),109% (inactive)
13,O=C(Nc1ccc(N2CCOCC2)cc1)Nc1ccc2c(ccn2C(=O)c2cccc(F)c2)c1,27.5% (inactive)
14,CCCNC(=O)Oc1ccc(/C(=C(/C)Cc2ccc(OC)cc2)c2ccc(OCCCN(C)C)cc2)cc1,73.6% (inactive)
15,Nc1ccc2cc3ccc(N)cc3nc2c1,112% (inactive) and -42% (active)
16,CCCCCn1c(C)cc(/C=C\c2ccc3cc(C)ccc3[n+]2C)c1C,-82.4% (active)
17,CN(C)/C(N)=N/N=C(\c1ccccc1)c1ccccn1,95.8% (inactive)
18,COc1cc2c3c(n(CCCNC4CCCC4)c(=O)c2cc1OC)-c1cc2c(cc1C3=O)OCO2,70.9% (inactive)
19,COc1cc(NCCCCCNC(C)(C)C)c2ncccc2c1,-6.36% (active)
20,O=C(CC(=O)c1cccc(Cl)c1)c1cccc(Cl)c1,41.7% (inactive)

row,Structure (SMILES),growth
1,ClCCn1cnc2c(SCc3ccccc3)ncnc21,74.8% (inactive)
2,O=C1/C(=C/c2ccc(Cl)c(Cl)c2)CN(C(=O)CCN2CCC(=NO)CC2)C/C1=C\c1ccc(Cl)c(Cl)c1,-72.3% (active)
3,CON1CCC[C@]2(C)[C@H]3CC[C@@H]4[C@H]5[C@@H](O)C(C)(C)CC[C@]5(CO)CC[C@@]4(C)[C@]3(C)CC[C@H]2C1(C)C,114% (inactive)
4,CC(=O)OCC(=O)[C@@]1(O)CC[C@H]2[C@@H]3CC(=C(Br)Br)C4=CC(=O)CC[C@]4(C)[C@H]3C(=O)C[C@@]21C,79.1% (inactive)
5,Clc1ccccc1-c1nc2ccccc2[nH]1,88.3% (inactive)
6,CN1C(=O)N(C)C2Nn3c(s/c(=C4\C(=O)N(CCc5ccccc5)c5ccccc54)c3=O)=NC21 (stereo not given),39% (inactive)
7,Cc1cc(O)cc(-c2nn(C)cc2-c2cc(N3CCOCC3)nc(-c3cccnc3)n2)c1,-3.22% (active)
8,N=C(N)c1ccc(-c2ccc(-c3cc(Cl)cc(Cl)c3)o2)o1,-69.1% (active)
9,CC(=O)Oc1ccc(C2OC(c3ccc4ccccc4c3OC(C)=O)=NN2C(C)=O)c(OC(C)=O)c1 (stereo not given),-14.4% (active)
10,Cc1sc2nc(NCCc3c[nH]c4ccc(Cl)cc34)[nH]c(=O)c2c1C,4.19% (active)
11,CCCCc1n(Cc2ccc3ccccc3n2)cc[n+]1Cc1ccc2ccccc2n1,-30% (active)
12,CN(C)CCCn1c2c(c3ccc(-c4ccn[nH]4)cc3c1=O)C(=O)c1ccccc1-2,35% (inactive)
13,O=C1c2ccc3c4c(ccc(c24)C(=O)N1CCCNCc1ccccc1)C(=O)N(CCCNCc1ccccc1)C3=O,-95.5% (active)
14,COc1cccc(-c2nn(-c3ccccc3)cc2-c2ccnc(NCCNS(=O)(=O)c3ccccc3)c2)c1,14.5% (inactive)
15,CCn1c(Cc2ccccc2Nc2c(Cl)cccc2Cl)nnc1SCC(=O)Nc1cccc(OC)c1,75% (inactive)
16,CC[N+](CC)(CCOCCOCC[N+](CC)(CC)Cc1ccc([N+](=O)[O-])cc1)Cc1ccc([N+](=O)[O-])cc1,97.9% (inactive)
17,Cc1ccccc1Cn1cnc2ccc(-c3cc(NC(=O)c4ccc(NC5CCN(C)CC5)cc4)n[nH]3)cc21,94.5% (inactive)
18,Nc1c(C(=O)Nc2ccccn2)sc2nc3c(cc12)CCCC3,43.8% (inactive)
19,Cc1oc2c(C(=O)N/N=C\c3ccc(O)cc3O)c[nH]c2c1C,-11.8% (active)
20,CN(C)c1ccc2nc3ccc(=[N+](C)C)cc-3sc2c1,-31.5% (active) and -9.26% (active) and -4.98% (active)
